Measured values as given in PubChem BioAssay (NCI).
Compounds without any hit were thinned out: in the full panel of roughly 79,000, 15% have a hit. Calls of active or inactive are those of the source. Rule as the data show it: active = growth inhibition above about 70%; inactive = the rest.

assay: NCI Yeast Anticancer Drug Screen. Data for the cln2 rad14 strain (AID 165);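 also: 0% = growth equal to vehicle treated cultures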; details: S. cerevisiae cln2 rad14 strain, at 50.0 µM, hits give high values
Summary of the method: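 Growth inhibition, relative to vehicle-treated controls, is the read-out. The test organism is a yeast strain with defined genetic alterations, cln2 rad14.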

SMILES	growth inhibition
COc1ccc(OC)c2c(NCCNCCO)cc(NCCNCCO)nc12	0% (inactive)
CC(=O)NNC(=S)N/C=C(\C#N)c1nc2ccccc2s1	18.4% (inactive)
COc1ccc(Cc2cc3c(cc2OCCOC(C)=O)OCO3)cc1	0.05% (inactive)
NCCC(=O)NCCSSCCNC(=O)CCN	-16.8% (inactive)
CCN1CCCC1CO (stereo not given)	0.1% (inactive)
Cc1cccc(/C=N/Nc2ccc([N+](=O)[O-])cc2[N+](=O)[O-])c1C	-11.2% (inactive)
N#Cc1c(-c2ccco2)cc(-c2ccccc2)[nH]c1=O	33.3% (inactive)
COc1ccc(C(C)Nc2cc(OC)c(OC)c(OC)c2)cc1 (stereo not given)	5.5% (inactive)
CC1=NN(C(=O)c2ccccc2O)C(=O)/C1=C/c1ccc(O)cc1	-5.65% (inactive)
[N-]=[N+]=NC12CC3C4CC5CC3C(C1)C(C5)C4C2	10.2% (inactive)
C[N+](C)(CCCn1ccnc1[N+](=O)[O-])CCCn1ccnc1[N+](=O)[O-]	3.55% (inactive)
O=C1C(=C(C(F)(F)Cl)C(F)(F)Cl)C2CCC1C2 (stereo not given)	14.6% (inactive)
NC(=O)c1cc[n+](-c2ccc([N+](=O)[O-])cc2[N+](=O)[O-])cc1	34.6% (inactive)
O=C(/C=C(\Br)c1ccccc1)c1ccccc1	99.2% (active)
Cn1cc(C(=O)C2CCCCC2)ccc1=O	15.9% (inactive)
N#CCC(=O)N1CCCC1	-8.6% (inactive)
CC/C(C)=N/NS(C)(=O)=O	2.25% (inactive)
CCCCCCCCCCOc1ccc(OCCCCCCCCC)cc1	-45% (inactive)
C=CCCCCCCCCC(=O)N1CCN(C)CC1	16.6% (inactive)
CC(Cc1cccc2ccccc12)(C(=O)O)C(=O)O	-14.2% (inactive)

SMILES	growth inhibition
Cc1ccc([N+](=O)[O-])cc1NC(=O)NCCCl	-1% (inactive)
C=C1CC[C@H]2C(=O)OC(c3ccoc3)C[C@]2(C)C/C=C\C=C/1C(=O)OC (stereo not given in full)	-6% (inactive)
O=C(CCC(=O)Nc1cc(Cl)ccc1Cl)CC(=O)c1ccc([N+](=O)[O-])cc1	13.8% (inactive)
O=c1c2ccccc2c(=O)n2n1CC=CC2	-15.2% (inactive)
CCCCN=C(C)CC(=O)CC(=O)c1ccccc1	-53.6% (inactive)
CC(=N\N=C\c1ccccn1)/C(C)=N/N=C(C)/C(C)=N/N=C/c1ccccn1	11.4% (inactive)
CC(C)OP(=O)(c1ccccc1)c1ccc2c(c1)OCCOCCOCCOCCO2 (stereo not given)	7.05% (inactive)
O=[N+]([O-])c1cc2c(cc1Br)C1C(C3C2C2(Cl)C(Cl)=C(Cl)C3(Cl)C2(Cl)Cl)C2(Cl)C(Cl)=C(Cl)C1(Cl)C2(Cl)Cl (stereo not given)	11.8% (inactive)
CC1(C)OCC(C2OC3OC(C)(C)OC3/C2=N/NC(=O)c2cc3cc(OCc4ccccc4)ccc3[nH]2)O1 (stereo not given)	92.2% (active)
CC(C(=O)O)N(C)C(=O)OCc1ccccc1 (stereo not given)	-18.8% (inactive)
OCc1ccc(CO)cc1	-4.2% (inactive)
Cc1ccc2c(c1)C(c1cccc3ccccc13)OC2=O (stereo not given)	33.3% (inactive)
Cc1cn(-c2c(C)c(C)c(-n3c(C)ccc3C)c(C)c2C)cc1C	-15.8% (inactive)
CC12CC(=O)NC(=O)N1CCS2 (stereo not given)	-20.7% (inactive)
CCOC(=O)Cc1cccnc1	16.5% (inactive)
O=C(O)c1ccc([C@@H]2C(=O)N(O)[C@@H]3C=CC[C@@H]32)cc1	19.7% (inactive)
NC1=NCC(c2ccccn2)C1c1ccc(F)cc1 (stereo not given)	7.75% (inactive)
COc1ccc(N2C(=O)CC(c3cc(OC)c(OC)c(OC)c3)CC2=O)cc1	3.1% (inactive)
COC(=O)c1ccc(S(=O)(=O)O)cc1[N+](=O)[O-]	-11.2% (inactive)
NS(=O)(=O)c1ccc(N2C(=O)C(=O)N(c3ccccc3)C2=S)cc1	-39.4% (inactive)

assay: NCI Yeast Anticancer Drug Screen. Data for the bub3 strain (AID 167); details: S. cerevisiae bub3 mutant strain, at 50.0 µM, hits give high values
Summary of the method: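 Readout: yeast growth inhibition, expressed relative to vehicle-only wells. The test organism is a mutant strain from a panel with lesions in DNA repair or checkpoint genes.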

SMILES	growth inhibition
COc1ccc(OC)c2c(NCCNCCO)cc(NCCNCCO)nc12	-3.2% (inactive)
CC(=O)NNC(=S)N/C=C(\C#N)c1nc2ccccc2s1	-10.7% (inactive)
COc1ccc(Cc2cc3c(cc2OCCOC(C)=O)OCO3)cc1	15.2% (inactive)
NCCC(=O)NCCSSCCNC(=O)CCN	6.8% (inactive)
CCN1CCCC1CO (stereo not given)	-4.35% (inactive)
Cc1cccc(/C=N/Nc2ccc([N+](=O)[O-])cc2[N+](=O)[O-])c1C	-15.6% (inactive)
N#Cc1c(-c2ccco2)cc(-c2ccccc2)[nH]c1=O	9.7% (inactive)
COc1ccc(C(C)Nc2cc(OC)c(OC)c(OC)c2)cc1 (stereo not given)	-10.3% (inactive)
CC1=NN(C(=O)c2ccccc2O)C(=O)/C1=C/c1ccc(O)cc1	-11.8% (inactive)
[N-]=[N+]=NC12CC3C4CC5CC3C(C1)C(C5)C4C2	-6.15% (inactive)
C[N+](C)(CCCn1ccnc1[N+](=O)[O-])CCCn1ccnc1[N+](=O)[O-]	-14.8% (inactive)
O=C1C(=C(C(F)(F)Cl)C(F)(F)Cl)C2CCC1C2 (stereo not given)	21.2% (inactive)
NC(=O)c1cc[n+](-c2ccc([N+](=O)[O-])cc2[N+](=O)[O-])cc1	19.2% (inactive)
O=C(/C=C(\Br)c1ccccc1)c1ccccc1	98.9% (active)
Cn1cc(C(=O)C2CCCCC2)ccc1=O	-14.2% (inactive)
N#CCC(=O)N1CCCC1	-14.3% (inactive)
CC/C(C)=N/NS(C)(=O)=O	-44.8% (inactive)
CCCCCCCCCCOc1ccc(OCCCCCCCCC)cc1	-2.3% (inactive)
C=CCCCCCCCCC(=O)N1CCN(C)CC1	-5.25% (inactive)
CC(Cc1cccc2ccccc12)(C(=O)O)C(=O)O	-7.5% (inactive)

SMILES	growth inhibition
Cc1ccc([N+](=O)[O-])cc1NC(=O)NCCCl	-11.1% (inactive)
C=C1CC[C@H]2C(=O)OC(c3ccoc3)C[C@]2(C)C/C=C\C=C/1C(=O)OC (stereo not given in full)	-27.2% (inactive)
O=C(CCC(=O)Nc1cc(Cl)ccc1Cl)CC(=O)c1ccc([N+](=O)[O-])cc1	-2% (inactive)
O=c1c2ccccc2c(=O)n2n1CC=CC2	-2.75% (inactive)
CCCCN=C(C)CC(=O)CC(=O)c1ccccc1	22.4% (inactive)
CC(=N\N=C\c1ccccn1)/C(C)=N/N=C(C)/C(C)=N/N=C/c1ccccn1	1.95% (inactive)
CC(C)OP(=O)(c1ccccc1)c1ccc2c(c1)OCCOCCOCCOCCO2 (stereo not given)	-2.1% (inactive)
O=[N+]([O-])c1cc2c(cc1Br)C1C(C3C2C2(Cl)C(Cl)=C(Cl)C3(Cl)C2(Cl)Cl)C2(Cl)C(Cl)=C(Cl)C1(Cl)C2(Cl)Cl (stereo not given)	11.2% (inactive)
CC1(C)OCC(C2OC3OC(C)(C)OC3/C2=N/NC(=O)c2cc3cc(OCc4ccccc4)ccc3[nH]2)O1 (stereo not given)	84.3% (active)
CC(C(=O)O)N(C)C(=O)OCc1ccccc1 (stereo not given)	-11.8% (inactive)
OCc1ccc(CO)cc1	8.65% (inactive)
Cc1ccc2c(c1)C(c1cccc3ccccc13)OC2=O (stereo not given)	14.2% (inactive)
Cc1cn(-c2c(C)c(C)c(-n3c(C)ccc3C)c(C)c2C)cc1C	4.85% (inactive)
CC12CC(=O)NC(=O)N1CCS2 (stereo not given)	-13.7% (inactive)
CCOC(=O)Cc1cccnc1	-12.2% (inactive)
O=C(O)c1ccc([C@@H]2C(=O)N(O)[C@@H]3C=CC[C@@H]32)cc1	-14.7% (inactive)
NC1=NCC(c2ccccn2)C1c1ccc(F)cc1 (stereo not given)	-18.7% (inactive)
COc1ccc(N2C(=O)CC(c3cc(OC)c(OC)c(OC)c3)CC2=O)cc1	8.25% (inactive)
COC(=O)c1ccc(S(=O)(=O)O)cc1[N+](=O)[O-]	11.8% (inactive)
NS(=O)(=O)c1ccc(N2C(=O)C(=O)N(c3ccccc3)C2=S)cc1	-3.75% (inactive)
